{"source": "PubChem BioAssay AID2551", "about": "(National Center for Advancing Translational Sciences (NCATS), 2010)", "note": "In all, about 310,000 compounds went through this assay and about 17,000 (5.5%) were called active. Inconclusive results (about 11%) are left out. This excerpt belongs to a sample that is enriched for actives. Unmarked numbers belong to inactive results. The call rests on the fitted dose curve; in most records, active means well fitted inhibition curve with a large enough effect; inconclusive means small, poorly fitted or top-dose-only effect, or effect the other way; inactive means no such curve, though single readings can be large or run the other way. On the % scale 0 is the no-effect control and ±100 the full control effect; potency means the concentration at half of the fitted maximal effect."}
{"molecular_target": "Nuclear receptor ROR-gamma (Mus musculus) (UniProt P51450)", "sequence (P51450 whole entry, looked up, the tested form may be a part)": "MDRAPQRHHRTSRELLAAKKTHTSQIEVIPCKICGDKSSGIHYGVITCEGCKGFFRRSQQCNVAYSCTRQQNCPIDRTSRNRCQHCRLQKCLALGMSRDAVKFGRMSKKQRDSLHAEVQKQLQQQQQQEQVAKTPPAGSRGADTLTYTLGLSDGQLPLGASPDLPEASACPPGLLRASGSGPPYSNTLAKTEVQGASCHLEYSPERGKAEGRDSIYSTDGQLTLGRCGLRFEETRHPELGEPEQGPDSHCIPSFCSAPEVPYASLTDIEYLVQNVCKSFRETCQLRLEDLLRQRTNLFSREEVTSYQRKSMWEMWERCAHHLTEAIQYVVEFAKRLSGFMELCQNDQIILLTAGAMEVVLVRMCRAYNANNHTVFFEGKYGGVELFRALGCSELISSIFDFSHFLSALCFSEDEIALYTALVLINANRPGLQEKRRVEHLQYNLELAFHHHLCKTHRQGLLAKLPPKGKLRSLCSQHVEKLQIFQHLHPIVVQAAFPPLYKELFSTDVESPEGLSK", "test": "qHTS for inhibitors of ROR gamma transcriptional activity; further: nearly all actives have a fitted effect of over 60% in size", "conditions": "Drosophila S2 Gal4-RORgamma UAS-luciferase reporter, 20 h; series mostly up to 53.6 µM; activity change, negative = inhibition: at the top concentration", "in_short": "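Luminescence from a UAS-regulated Photinus luciferase reporter in stably transfected Drosophila Schneider cells is measured; decreased signal marks ROR gamma inhibition. Fusion expression is induced by 700 uM copper sulfate for 20 hr.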"}
{"smiles": "O=C(CCN1CCN(C/C=C/c2ccccc2)CC1)Nc1ccccc1Cl", "activity change, negative = inhibition": "-1.61%"}
{"smiles": "Cc1ccc(NC2CCCN(C(=O)CCc3cn[nH]c3)C2)cc1C", "note": "(stereo unspecified)", "activity change, negative = inhibition": "14.3%"}
{"smiles": "COc1ccc(S(=O)(=O)NCC(=O)NC2CC2)cc1OC", "activity change, negative = inhibition": "3.62%"}
{"smiles": "O=C(NCc1ccccn1)C1CCN(S(=O)(=O)c2ccc(Br)cc2)CC1", "activity change, negative = inhibition": "-18.1%"}
{"smiles": "CCOc1ccc2[nH]c(=O)c(CN(CCCO)S(=O)(=O)c3ccc(F)cc3)cc2c1", "activity change, negative = inhibition": "12.8%"}
{"smiles": "CCCCCC1CC(COc2ccccc2)OC1=O", "note": "(stereo unspecified)", "activity change, negative = inhibition": "26.8%"}
{"smiles": "CCN(CC)S(=O)(=O)c1ccc(N2CC(C(=O)NCc3cccnc3)CC2=O)cc1", "note": "(stereo unspecified)", "activity change, negative = inhibition": "28.3%"}
{"smiles": "Cc1nc(-c2ccccc2)sc1-c1nc(-c2ccccc2)ncc1S(=O)(=O)c1ccccc1", "activity change, negative = inhibition": "-39.3%"}
{"smiles": "N#CCC(=O)N/N=C/c1cn(Cc2ccc3ccccc3c2)c2ccccc12", "Potency": "12.6 µM (active)"}
{"smiles": "N#CCC(=O)NC1CCC(CC2CCC(NC(=O)CC#N)CC2)CC1", "note": "(stereo unspecified)", "activity change, negative = inhibition": "21.4%"}
{"smiles": "C[N+](C)(C)CCNC(=O)c1cc[n+](Cc2ccccc2)c(/C=N/O)c1", "activity change, negative = inhibition": "-11.5%"}
{"smiles": "COC(=O)COc1ccc2oc(=O)cc(C)c2c1", "activity change, negative = inhibition": "-35%"}
{"smiles": "COC(=O)c1sc2[nH]c(=S)n(N)c(=O)c2c1C", "Potency": "7.08 µM (active)"}
{"smiles": "O=C(COC(=O)c1ccc(F)cc1)Nc1nc2ccc([N+](=O)[O-])cc2s1", "activity change, negative = inhibition": "-1.04%"}
{"smiles": "Cc1cccc(NC(=O)C2CCCN(C(=O)Nc3ccc(F)cc3)C2)c1C", "note": "(stereo unspecified)", "activity change, negative = inhibition": "1.81%"}
{"smiles": "COc1ccccc1C(=O)NNC(=O)c1ccc(NC(=O)c2ccccc2)cc1", "activity change, negative = inhibition": "-12.5%"}
{"smiles": "Cc1ccc(/C=N/NC(=O)Cn2nc(C)c(Br)c2C)o1", "activity change, negative = inhibition": "-22.6%"}
{"smiles": "O=C(c1cc2cc(Br)cc(Br)c2oc1=O)N1CCOCC1", "activity change, negative = inhibition": "-31.5%"}
{"smiles": "Cc1ccc(S(=O)(=O)N2CCN(C(=O)CSc3cc(C)ccc3C)CC2)c(C)c1", "Potency": "3.16 µM (active)"}
{"smiles": "CCCn1c(CCNc2nc(-c3ccc(OC)cc3)cs2)nc2ccccc21", "Potency": "11.2 µM (active)"}
{"smiles": "CC(=O)c1ccc(N2CCN(C(=O)C3CCN(S(=O)(=O)c4ccc5c(c4)CC(C)N5C(=O)C4CC4)CC3)CC2)cc1", "note": "(stereo unspecified)", "activity change, negative = inhibition": "42.1%"}
{"smiles": "O=C(CCN1C(=O)[C@@H]2Cc3ccccc3CN2C1=O)NCCc1ccccc1", "activity change, negative = inhibition": "-0.45%"}
{"smiles": "Cc1ccc2c(c1)N(CC(=O)N1CCCC(C)C1)C(=O)CO2", "note": "(stereo unspecified)", "activity change, negative = inhibition": "-14.2%"}
{"smiles": "CCOc1ccc(CN2CCN(CCCc3ccccc3)C(CCO)C2)cc1", "note": "(stereo unspecified)", "activity change, negative = inhibition": "2.1%"}
{"smiles": "CN(CCc1ccccn1)C(=O)c1ccc(OC2CCN(Cc3ccccn3)CC2)cc1", "activity change, negative = inhibition": "-15%"}
{"smiles": "CCOC(=O)c1c(NC(=S)NC)sc2c1CCCC2", "Potency": "0.891 µM (active)"}
{"smiles": "COc1ccc(S(=O)(=O)N2CCN(C)CC2)c(C)c1", "activity change, negative = inhibition": "16.1% [at 1.91 µM]"}
{"smiles": "Cc1cccc(NC(=O)c2cccc(C(F)(F)F)c2)c1", "activity change, negative = inhibition": "21%"}
{"smiles": "CCOc1cccc(-c2nn3c(-c4ccccn4)nnc3s2)c1", "activity change, negative = inhibition": "-2.44% [at 10 µM]"}
{"smiles": "Cc1cc(C)nc(S/C=C/C(=O)c2ccccc2)n1", "Potency": "6.31 µM (active)"}
{"smiles": "C=CCNC(=O)c1ccc(C)c(Br)c1", "activity change, negative = inhibition": "5.36% [at 0.365 µM]"}
{"smiles": "NC(=O)c1c(Nc2nc3c(F)cccc3s2)sc2c1CCCC2", "Potency": "12.6 µM (active)"}
{"smiles": "CN(CC(=O)Nc1ccccc1[N+](=O)[O-])Cc1ccc(Br)cc1", "activity change, negative = inhibition": "16%"}
{"smiles": "CCCC1=Nc2cc(C(=O)NCCN3CCCC3)ccc2Sc2ccccc21", "activity change, negative = inhibition": "-10.6%"}
{"smiles": "Fc1ccc2nc(Nc3nc4c(s3)CCCC4)sc2c1", "Potency": "3.16 µM (active)"}
{"smiles": "CNS(=O)(=O)c1cccc(C(=O)NC2CCCc3ccccc32)c1", "note": "(stereo unspecified)", "activity change, negative = inhibition": "-15.4%"}
{"smiles": "CC(C)(C)C(=O)Cn1c(NCCO)nc2ccccc21", "activity change, negative = inhibition": "20.4%"}
{"smiles": "C/C(=N\\NC(=O)c1cc(-c2ccc(O)cc2)nc2ccccc12)c1cccnc1", "activity change, negative = inhibition": "-37.7%"}
{"smiles": "C=CCn1c(COc2ccccc2)nnc1SCC(=O)NCC(=O)OCC", "activity change, negative = inhibition": "-36.1%"}
{"smiles": "CCOc1ccc(-c2nc(N)ncc2-c2ccccc2OC)c(O)c1", "activity change, negative = inhibition": "28.4%"}
{"smiles": "CC(C)n1c(=S)[nH]c2cc(C(F)(F)F)ccc21", "Potency": "0.891 µM (active)"}
{"smiles": "CC1(C)C2CC=C(/C=N/NC(=O)C3CC3)C1C2", "note": "(stereo unspecified)", "activity change, negative = inhibition": "3.41%"}
{"smiles": "COc1ccc(NC(=O)N2CCC(Cc3ccccc3)CC2)cc1", "activity change, negative = inhibition": "23.2%"}
{"smiles": "CCc1ccc(OCC(=O)NCC(c2ccc(Cl)cc2)N2CCCCC2)cc1", "note": "(stereo unspecified)", "activity change, negative = inhibition": "0%"}
{"smiles": "Cc1cc(C)cc(C(=O)OCC(=O)NCCNC(=O)COC(=O)c2cc(C)cc(C)c2)c1", "Potency": "0.0708 µM (active)"}
{"smiles": "O=C(CCC(=O)N/N=C/c1ccc(Br)o1)N/N=C/c1ccc(Br)o1", "activity change, negative = inhibition": "-1.84%"}
{"smiles": "O=C(N/N=C/c1cccc(O)c1)c1cc2c(ccc3ccccc32)o1", "activity change, negative = inhibition": "-1.2%"}
{"smiles": "O=C1Nc2ccccc2/C1=C/c1ccnc2ccccc12", "activity change, negative = inhibition": "-13.4%"}
{"smiles": "Cc1ccc(OS(=O)Nc2cccc3nccnc23)cc1", "note": "(stereo unspecified)", "Potency": "3.98 µM (active)"}
{"smiles": "Clc1ccc2nc(-c3ccccc3)nc(C(Cl)Cl)c2c1", "activity change, negative = inhibition": "26.6%"}
{"smiles": "COc1ccc(CNC(=O)CCN2C(=O)c3ccccc3C2=O)cc1", "activity change, negative = inhibition": "-10.3%"}
{"smiles": "CCOc1ccc(N/C=C/C(=O)c2cc(OC)c(OC)c(OC)c2)cc1", "activity change, negative = inhibition": "26%"}
{"smiles": "Cc1cc(C)cc(NC(=O)C2CCCN(S(=O)(=O)c3ccc4[nH]c(=O)ccc4c3)C2)c1", "note": "(stereo unspecified)", "activity change, negative = inhibition": "-31.2%"}
{"smiles": "CCC(C)(C)NC(=O)CN(C(=O)CCC(=O)Nc1nccs1)c1ccc2c(c1)OCO2", "activity change, negative = inhibition": "-5.12%"}
{"smiles": "Cc1cccc(N=C2NN=C(c3c[nH]c4ccccc34)CS2)c1", "Potency": "4.47 µM (active)"}
{"smiles": "Clc1ccc(-c2nc3ccccn3c2CN2CCSCC2)cc1", "Potency": "12.6 µM (active)"}
